Dicer processing: human Dicer pre-microRNA cleavage inhibition. cat-ELCCA pre-miR-21 Dicer processing, chemiluminescence; hits give high values. 6% of 47,000 active. AID 1347074. z-score at 25 µM. Q9UPY3; in the data active = z-score above about 3, passing the limit was not always enough;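 also: higher signal means more uncleaved substrate so more Dicer inhibition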
Target sequence (Q9UPY3 whole entry, looked up): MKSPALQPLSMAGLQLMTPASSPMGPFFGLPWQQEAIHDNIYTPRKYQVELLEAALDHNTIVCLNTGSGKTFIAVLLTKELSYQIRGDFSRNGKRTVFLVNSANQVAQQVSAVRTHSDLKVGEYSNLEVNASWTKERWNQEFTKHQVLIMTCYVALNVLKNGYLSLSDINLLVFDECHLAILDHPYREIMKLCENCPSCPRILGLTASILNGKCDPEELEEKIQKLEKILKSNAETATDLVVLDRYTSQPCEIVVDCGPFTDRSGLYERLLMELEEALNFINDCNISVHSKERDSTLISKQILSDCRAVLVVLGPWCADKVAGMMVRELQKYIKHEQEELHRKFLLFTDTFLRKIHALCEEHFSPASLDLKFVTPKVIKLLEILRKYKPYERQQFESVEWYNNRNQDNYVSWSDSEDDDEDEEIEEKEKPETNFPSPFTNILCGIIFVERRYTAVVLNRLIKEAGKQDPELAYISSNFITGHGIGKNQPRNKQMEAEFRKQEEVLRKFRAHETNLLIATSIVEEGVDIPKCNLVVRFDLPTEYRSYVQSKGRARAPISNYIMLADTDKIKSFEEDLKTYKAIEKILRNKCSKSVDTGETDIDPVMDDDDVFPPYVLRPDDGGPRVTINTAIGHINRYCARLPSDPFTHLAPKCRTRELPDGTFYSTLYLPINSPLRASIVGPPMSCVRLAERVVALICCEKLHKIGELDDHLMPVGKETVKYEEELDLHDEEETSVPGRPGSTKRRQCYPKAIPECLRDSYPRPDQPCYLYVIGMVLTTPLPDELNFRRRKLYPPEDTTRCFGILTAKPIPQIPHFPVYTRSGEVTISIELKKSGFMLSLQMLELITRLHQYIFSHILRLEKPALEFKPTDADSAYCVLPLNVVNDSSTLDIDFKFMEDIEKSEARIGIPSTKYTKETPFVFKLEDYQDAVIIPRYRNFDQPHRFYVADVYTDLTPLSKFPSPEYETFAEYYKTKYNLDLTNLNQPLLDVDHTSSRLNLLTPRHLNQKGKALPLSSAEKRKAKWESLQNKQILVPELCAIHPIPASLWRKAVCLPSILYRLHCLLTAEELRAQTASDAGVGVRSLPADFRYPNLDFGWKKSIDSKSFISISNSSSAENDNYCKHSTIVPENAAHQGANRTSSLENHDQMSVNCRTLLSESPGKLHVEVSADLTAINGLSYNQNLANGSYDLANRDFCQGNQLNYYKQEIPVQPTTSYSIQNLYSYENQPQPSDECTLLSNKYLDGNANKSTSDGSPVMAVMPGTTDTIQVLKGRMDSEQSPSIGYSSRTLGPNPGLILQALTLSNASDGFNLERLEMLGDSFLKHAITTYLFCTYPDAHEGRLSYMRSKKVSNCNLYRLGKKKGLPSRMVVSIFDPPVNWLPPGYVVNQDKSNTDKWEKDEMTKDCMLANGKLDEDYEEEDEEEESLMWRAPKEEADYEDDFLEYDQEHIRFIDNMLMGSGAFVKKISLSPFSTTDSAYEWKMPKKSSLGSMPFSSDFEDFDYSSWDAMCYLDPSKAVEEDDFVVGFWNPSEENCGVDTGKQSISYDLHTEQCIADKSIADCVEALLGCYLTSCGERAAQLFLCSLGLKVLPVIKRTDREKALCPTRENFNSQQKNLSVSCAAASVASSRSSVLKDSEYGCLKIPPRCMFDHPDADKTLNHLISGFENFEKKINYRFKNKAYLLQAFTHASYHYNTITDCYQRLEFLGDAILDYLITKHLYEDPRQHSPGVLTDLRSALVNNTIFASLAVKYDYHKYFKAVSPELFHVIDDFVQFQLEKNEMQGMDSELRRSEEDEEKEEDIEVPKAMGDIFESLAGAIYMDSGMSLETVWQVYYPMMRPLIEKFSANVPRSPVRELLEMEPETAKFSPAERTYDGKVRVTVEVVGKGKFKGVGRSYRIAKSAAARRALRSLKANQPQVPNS
Large screens that a line does not name were inactive. This is one part of a sample in which hits are shown more often than they occur.

O=C1c2oc3ccccc3c(=O)c2C(c2ccc(O)cc2)N1c1ccccn1 (stereo not drawn)	Dicer processing 5.1
CC1(C)CC(=O)C(C=Nc2ccc(F)cc2F)=C(O)C1	none
CCCCn1c(SCC(=O)OC)nc2sc3c(c2c1=O)CCC3	Dicer processing 4.3
COc1ccc(OCc2nc3c4c5c(sc4ncn3n2)CCCCC5)cc1	Dicer processing 4.2
Cc1ccc(-c2nc3ncccc3o2)cc1N	none
CCc1ccc2[nH]c3sc(C)nc3c2c1	none
NNC(=S)Nc1ccccc1Cl	none
CC(C)CCN1Cc2ccccc2C1	Dicer processing 5.1
O=c1c2ccccc2nc(-c2ccccc2)n1OCc1c(Cl)cccc1Cl	none
CCOC(=O)c1c(C)n(-c2ccccc2)c2cc(Br)c(O)cc12	Dicer processing 3.7
COc1ccc(Nc2nc(N)nc(CSc3ncccn3)n2)cc1	none
O=c1[nH]c(=S)ccn1-c1nc(-c2ccccc2)sc1-c1ccccc1	none
C=C(NC(=O)C(=C)NC(=O)c1csc(C2=N[C@H]3c4csc(n4)[C@H]4NC(=O)c5csc(n5)[C@H]([C@@](C)(O)[C@@H](C)O)NC(=O)[C@H]5CSC(=N5)/C(=C\C)NC(=O)[C@H]([C@@H](C)O)NC(=O)c5csc(n5)[C@]3(CC2)NC(=O)[C@H](C)NC(=O)C(=C)NC(=O)[C@H](C)NC(=O)[C@H](C(C)CC)N[C@@H]2C=Cc3c([C@H](C)O)cc(nc3[C@H]2O)C(=O)O[C@@H]4C)n1)C(N)=O (stereo partly drawn)	none
CCOC(=O)C1(C)Oc2cc(Cl)ccc2NC1=O (stereo not drawn)	none
C=C1SC(Nc2cc(C)c(C)cc2C)=NC1(C)C	none
Cn1c(SCC(=O)c2ccc(C(C)(C)C)cc2)nnc1-c1ccncc1	none
COc1ccc2nc(SCC(=O)Nc3ccc4c(c3)OCO4)[nH]c2c1	none
COc1ccc(C2C(C#N)=C(N)Oc3n[nH]c(C)c32)cc1O (stereo not drawn)	none
O=C(CSc1nc2sc3c(c2c(=O)[nH]1)CCCC3)NCCN1CCOCC1	Dicer processing 3.9
Cn1nc(C(C)(C)C)c(NC(=O)c2cccnc2)c1C(C)(C)C	none
FC(F)(F)c1cccc(NNC(=S)Nc2ccccc2)c1	none
CCOC(=O)c1cc(C)ccc1NC(=S)Nc1ccc(Cl)cc1C	none
CC(C)(C)c1cc2nc(-c3ccc(Cl)cc3)cc(C(F)(F)F)n2n1	none
NNC(=S)Nc1ccc(Br)c(Cl)c1	none
Cc1ccc(-c2cc(Cc3cccs3)c(=O)[nH]n2)cc1	none
CC(c1ccccc1)n1c(OC(=O)N(C)C)nnc1SCC(=O)c1ccc2c(c1)OCCO2 (stereo not drawn)	Dicer processing 3.6
COc1ccc(C2C(C(=O)OC(C)C)=C(C)Nc3nc4ccccc4n32)c(OC)c1 (stereo not drawn)	none
Nc1ccc(-c2nc3cc4sc(-c5ccc(N)cc5)nc4cc3s2)cc1	none
Cn1c(=O)c2c(nc(N3CCOCC3)n2Cc2ccc(Cl)cc2)n(C)c1=O	none
Cc1[nH]c(=S)[nH]c(=O)c1CCC(C)C	none
CN1CCN2c3ccccc3Cc3ccccc3C2C1 (stereo not drawn)	none
COc1ccc(C2Nc3c(C)cc(C)cc3-c3cc(C)nn32)c(OC)c1 (stereo not drawn)	Dicer processing 3.62
CCOC(=O)C1=C(C)NC2=C(C(=O)CC(c3ccc(OC)cc3)C2)C1c1ccc(O)c(OC)c1 (stereo not drawn)	none
O=S(=O)(c1ccc2ccccc2c1)N1CCCCC1	none
COCc1cc(C)nc(N2CCN(Cc3ccccc3)CC2)c1C#N	none
O=C(Cc1cccc2ccccc12)OCC(=O)c1ccc(Br)cc1	none
NS(=O)(=O)c1ccc(NNC(=S)NCc2ccc(F)cc2)cc1	none
Cc1ccc(CSc2n[nH]c(=O)n2-c2ccc(OCc3ccccc3)cc2)cc1	none
CS/C(=C(/C#N)S(=O)(=O)C(C)C)N1CCOCC1	none
CCOC(=O)/C(C#N)=C/Nc1ccc(O)cc1F	none
O=C(Nc1nc2c(s1)CCc1ccccc1-2)c1ccc(F)c(Cl)c1	Dicer processing 3.72
CC(C)(C)NC(=O)CSc1nc2ccccc2[nH]1	Dicer processing 4.9
CC(C)(CC(=O)O)CC(=O)N1CCCc2ccccc21	none
O=C(O)CCc1c[nH]c2ccccc12	none
O=C(NC(=S)Nc1c(Cl)cc(Cl)cc1Cl)c1ccccc1	none
CC(C)(C)CNC(=O)NC(=O)c1ccc(F)c(Cl)c1	none
Cc1ccc(-c2nnc3c4ccccc4c(C)nn23)cc1S(=O)(=O)NC(C)(C)C	none
COc1cc(O)ccc1C1Nc2ccc(C)cc2-c2cc(C)nn21 (stereo not drawn)	none
CCC(C)OC(=O)C(C)Oc1ccc2c(=O)c(-c3ccc(Cl)cc3)coc2c1 (stereo not drawn)	none
Clc1ccc(Nc2nc(-c3cc(-c4ccccc4)no3)cs2)cc1	none
Cn1c(=O)c2c(nc(N)n2CCCC(=O)O)n(C)c1=O	none
Cc1ccc(C2C3=C(CC(C)(C)CC3=O)NC3=C2C(=O)CC(C)(C)C3)cc1	Dicer processing 4.6

Bioassay records deposited in PubChem by Center for Chemical Genomics, University of Michigan.
